Laboratory results reported in PubChem BioAssay (NCATS).
Records with an inconclusive call do not appear. The source made the active and inactive calls. The call rests on the fitted dose curve; in most records, active means well fitted cell-killing curve with a large enough effect; inconclusive means small, poorly fitted or top-dose-only effect; inactive means no such curve, though single readings can be large or run the other way.

test: qHTS of pediatric cancer cell lines to identify multiple opportunities for drug repurposing: Primary screen for SJ-GBM2 cells (AID 1347091); details: SJ-GBM2 viability, CellTiter-Glo luminescence, 48 h; series mostly up to 46 µM; activity change, negative = cytotoxic: at the top concentration
Text: Drug repurposing or repositioning has been offered as a strategy for drug development in oncology programs. This approach has special potential for childhood cancers and other rare or orphan diseases, where the expected return on new drug development has been a disincentive to pharmaceuticals.
In this project we exploit the poly-pharmacology of drugs to discover new indications via phenotypic screening of a panel of 19 well-characterized cell lines derived from solid tumors seen in children and adolescents. The goal is to identify approved drugs with previously unrecognized anticancer properties that has the potential to reveal new mechanisms and biological processes involved in carcinogenesis or drug resistance. We employed a titration-based paradigm (quantitative high-throughput screening or qHTS), where all compounds were tested at multiple concentrations for their effect on cell viability. Concentration-response curves (CRCs) were derived directly from the primary screen, and both potency and efficacy values were used to identify compounds with robust bioactivity profiles. We screened the NIH Chemical Genomics Center (NCGC) Pharmaceutical Collection (NPC) and Mechanism Interrogation Plate (MIPE) small molecule collections of approved and investigational compounds against these cell lines; and measured metabolically active cells after 48 hours of compound treatment as a proxy for cell viability.
Assay Submitter: Nathalia J. Martinez, National Center for Advancing Translational Sciences, National Institutes of Health, Rockville, MD, USA; email: natalia.martinez@nih.gov
[1] Shen, M et al. Quantitative high-throughput phenotypic screening of pediatric cancer cell lines identifies multiple opportunities for drug repurposing. Oncotarget 2017 Dec 19;9(4):4758-4772. PMID 29435139.
The cells were obtained from University of North Carolina (UNC), Pediatric Preclinical Testing Program (PPT), and Coriell Institute (CI).
qHTS cell viability assay:
Cells were assayed in growth media at a density of 500-1,000 cells/well. Five microliters of cells were dispensed into 1,536-well, white, solid-bottom, TC-treated plates (Greiner Bio One) using a multidrop dispenser and incubated at 37 degrees C, 5% CO2, under a humidified atmosphere for 5 hours. Twenty-three nanoliters of compounds and controls (neutral control DMSO or positive control bortezomib at final concentration of 2.3 µM) were subsequently transferred by Kalypsys pintool. For primary screens, the MIPE collection was tested at 11-point dilutions (final concentrations range from 0.78 nM to 46 µM) and the NPC collection at 8-point dilutions (final concentrations range from 0.59 nM to 46 µM). Compounds tested in follow-up screens were assayed at 11-point dilutions. Cells were incubated for 48 hours, followed by addition of 3 uL of CellTiter-Glo (Promega). After a 15 min incubation at room temperature, samples were analyzed for luminescence intensity using a ViewLux High-throughput CCD imager equipped with clear filters.
Potency means the concentration at half of the fitted maximal effect.

Row | SMILES | activity change, negative = cytotoxic | Potency
1 | C[C@@H]1CC[C@H]2[C@@H](C)C(=O)O[C@@H]3O[C@@]4(C)CC[C@H]1[C@]32OO4 | 0.99% (inactive) | 
2 | CCN(CC)C(=O)c1ccc(C2=CC3(CCNCC3)Oc3cccc(O)c32)cc1 | -9.82% (inactive) | 
3 | Oc1ccc2c3c1O[C@H]1c4[nH]c5c(c4C[C@@]4(O)[C@@H](C2)N(CC2CC2)CC[C@]314)C[C@@]1(O)[C@H]2Cc3ccc(O)c4c3[C@@]1(CCN2CC1CC1)[C@H]5O4 | 19.6% (inactive) | 
4 | CC(=O)Nc1ccc(OC[C@](C)(O)C(=O)Nc2ccc([N+](=O)[O-])c(C(F)(F)F)c2)cc1 | 8.89% (inactive) | 
5 | O=C(O)CCCOc1ccc(Cl)cc1Cl | 32.1% [at 92.7 µM] (inactive) | 
6 | Cc1nc(-c2ccc(-c3ccc(C(=O)N4CCc5cc6c(cc54)C4(CCN(C)CC4)CO6)cc3)c(C)c2)no1 | 84.9% (inactive) | 
7 | N#C[C@H](O[C@@H]1O[C@H](CO[C@@H]2O[C@H](CO)[C@H](O)[C@H](O)[C@H]2O)[C@H](O)[C@H](O)[C@H]1O)c1ccccc1 |  | 26.4 µM (active)
8 | O=C(Oc1ccc([N+](=O)[O-])cc1)N1CCN(Cc2cccc(Oc3ccccc3)c2)CC1 | -15.6% (inactive) | 
9 | COc1cc2cc(c1Cl)N(C)C(=O)C[C@H](OC(=O)C(C)C)[C@]1(C)O[C@H]1[C@H](C)[C@@H]1C[C@@](O)(NC(=O)O1)[C@H](OC)C=CC=C(C)C2 |  | 0.001 µM (active)
10 | CC(C)[C@]12O[C@@H]1[C@@H]1O[C@]13[C@]1(O[C@H]1C[C@@H]1C4=C(CC[C@@]13C)C(=O)OC4)[C@H]2O |  | 0.001 µM (active)
11 | CCCCCC[C@H]1C(=O)O[C@H](C)[C@H](NC(=O)c2cccc(NC=O)c2O)C(=O)O[C@@H](C)[C@@H]1OC(=O)CC(C)C |  | 0.187 µM (active)
12 | CS(=O)(=O)c1ccc(C(=O)C2C(=O)CCCC2=O)c([N+](=O)[O-])c1 | 28.6% [at 92.7 µM] (inactive) | 
13 | C[C@]12CCC(=O)C(O)=C1CC[C@@H]1[C@H]3CCC(=O)[C@@]3(C)CC[C@@H]12 | 3.91% (inactive) | 
14 | O=c1[nH]c2ccc(Cl)cc2c(N[C@@H]2CN3CCC2CC3)c1-c1nc2ccccc2[nH]1 |  | 0.0469 µM (active)
15 | Cc1cc(O)ccc1Cl | 23.1% (inactive) | 
16 | CCCCOC(=O)c1ccccc1C(=O)OCc1ccccc1 | 27.3% [at 92.7 µM] (inactive) | 
17 | Cc1c(C(=O)Nc2cccc(C(F)(F)F)c2)cc(-c2ccccc2)n1CCCN1CCOCC1 |  | 18.7 µM (active)
18 | COCCOCCO | 27.7% [at 92.7 µM] (inactive) | 
19 | COc1ccc(CC2NCCc3cc(OC)c(OC)cc32)cc1OC (stereo not given) | 14.4% (inactive) | 
20 | CC[C@H]1C=CC=CC[C@@H](C)[C@H](O)[C@@](C)(O)C(=O)[C@@H](C)[C@H](O)[C@@H](C)C(=O)[C@@H](C)[C@H](O)[C@@H](C)C=CC(=O)O[C@@H]2[C@@H](C)[C@H](CC1)O[C@]1(CC[C@H](C)[C@H](C[C@@H](C)O)O1)[C@H]2C |  | 0.264 µM (active)

Row | SMILES | activity change, negative = cytotoxic | Potency
21 | Cc1c(N)nc([C@H](CC(N)=O)NC[C@@H](N)C(N)=O)nc1C(=O)N[C@H](C(=O)N[C@@H](C)[C@H](O)[C@@H](C)C(=O)N[C@@H](C(=O)NCCc1nc(-c2nc(C(=O)NCCC[S+](C)C)cs2)cs1)[C@@H](C)O)C(O[C@H]1O[C@H](CO)[C@H](O)[C@@H](O)[C@@H]1O[C@H]1O[C@H](CO)[C@@H](O)[C@H](OC(N)=O)[C@H]1O)c1cnc[nH]1 (stereo not given in full) |  | 1.48 µM (active)
22 | CC[C@@H]1[C@@H](C)O[C@@](O)([C@@H](C)[C@H](O)[C@H](C)[C@H]2OC(=O)C=CC=C[C@@H](C)[C@@H]([C@@H](C)[C@@H](O)[C@H](C)[C@@]3(O)C[C@H](O[C@H]4C[C@H](O)[C@H](O)[C@H](C)O4)[C@H](CC)[C@@H](C)O3)OC(=O)C=CC=C[C@@H]2C)C[C@H]1O[C@H]1C[C@H](O)[C@H](O)[C@H](C)O1 |  | 0.526 µM (active)
23 | CC(N[C@H]1C[C@H]1c1ccccc1)c1ccc2c(c1)OCCO2 (stereo not given in full) | 32.9% (inactive) | 
24 | O=C1C(I)=CC(=C(c2cc(I)c(O)c(I)c2)c2ccccc2C(=O)O)C=C1I | 44.5% (inactive) | 
25 | C[C@@H]1O[C@@H](O[C@@H]2C=C3CC[C@@H]4[C@@H](CC[C@]5(C)[C@H](c6ccc(=O)oc6)CC[C@@]45O)[C@@]3(C)CC2)[C@H](O)[C@H](O)[C@H]1O |  | 0.0083 µM (active)
26 | O=C(O)C(Cl)Cl | 11.5% (inactive) | 
27 | O=[N+]([O-])c1cc([N+](=O)[O-])c2ccccc2c1 | 53.8% [at 92.7 µM] (inactive) | 
28 | COc1ccc(C(=O)c2c(C)n(CCN3CCOCC3)c3cc(I)ccc23)cc1 |  | 18.7 µM (active)
29 | CCCC[N+]1(C)[C@H]2CC(OC(=O)[C@H](CO)c3ccccc3)C[C@H]1[C@H]1O[C@H]12 (stereo not given in full) | 3.22% (inactive) | 
30 | CC(O)CN1CCN(CC(=O)[O-])CCN(CC(=O)[O-])CCN(CC(=O)[O-])CC1.[Gd+3] (stereo not given) | 3.62% (inactive) | 
31 | CC(C)[C@H]1C(=O)N[C@H](CO)Cc2c[nH]c3cccc(c23)N1C | -16.6% (inactive) | 
32 | Nc1c(Cl)c(Cl)c(Cl)c(Cl)c1Cl | 17.2% [at 92.7 µM] (inactive) | 
33 | C#CC1(O)CCC2C3CCC4=CC(=O)CCC4(C)C3CCC21C (stereo not given) | -9.62% (inactive) | 
34 | CN[C@@H](C)[C@H](O)c1ccccc1 | -1.8% (inactive) | 
35 | CC(=O)O[C@@]12CO[C@H]1C[C@H](O)[C@@]1(C)C(=O)[C@H](O)C3=C(C)[C@@H](O)C[C@@](O)([C@@H](OC(=O)c4ccccc4)[C@@H]21)C3(C)C |  | 1.48 µM (active)
36 | CN(C)NC(=O)CCC(=O)O | 7.05% (inactive) | 
37 | COc1cccc2c1[C@]13CCN(CC4CC4)[C@H](C2)[C@]1(OC)CCC(=O)C3 | 16.8% (inactive) | 
38 | C#C[C@]1(O)C=C[C@@H]2[C@@H]3CCC4=CC(=O)CC[C@@H]4[C@H]3CC[C@@]21CC | 22.3% (inactive) | 
39 | CCC(=O)O[C@@H]1C=C2CCC3C(CCC4(C)C3CC[C@@H]4OC(=O)CC)C2CC1 (stereo not given in full) | 12.2% (inactive) | 
40 | C[C@@]12OC(=O)[C@]1([C@@H](O)[C@@H]1C=CCCC1)NC(=O)[C@H]2CCCl |  | 0.0105 µM (active)
